Screens: PubChem, National Center for Advancing Translational Sciences (NCATS)
SMN2 splice enh = enhancers of SMN2 splice variant expression. hit rate 2.8% among 210,000. Potency, µM (doses to about 46.1 µM), for the others: at the top dose activity change, positive = activation, usual class: activators. HEK293 SMN2-luciferase splicing reporter, luminescence, 30-36 h; also: % of control where 0% means no effect; nearly all actives have a fitted effect of over 55% in size
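qHTS luciferase splicing reporter: luminescence rises when SMN2 exon 7 is included in transfected HEK293 cells. Compound exposure lasted 30-36 h at 37C, with 4.5 mM final sodium butyrate as control, followed by a ONE-Glo read.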
FLuc modulator = counter-screen for miR-21 project: firefly luciferase inhibitors or activators; P08659; purified FLuc, Km substrates, luminescence inhibition; Potency, µM (highest dose often 57.5 µM), without a hit: at the highest dose activity change, negative = inhibition, actives largely listed as inhibitors; hit rate 6.9% among 360,000; AID 588342;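 also: plate controls were vehicle for no effect and reference inhibitor for full effect; nearly all actives have a fitted effect of over 55% in size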
Target sequence (P08659 whole entry, looked up): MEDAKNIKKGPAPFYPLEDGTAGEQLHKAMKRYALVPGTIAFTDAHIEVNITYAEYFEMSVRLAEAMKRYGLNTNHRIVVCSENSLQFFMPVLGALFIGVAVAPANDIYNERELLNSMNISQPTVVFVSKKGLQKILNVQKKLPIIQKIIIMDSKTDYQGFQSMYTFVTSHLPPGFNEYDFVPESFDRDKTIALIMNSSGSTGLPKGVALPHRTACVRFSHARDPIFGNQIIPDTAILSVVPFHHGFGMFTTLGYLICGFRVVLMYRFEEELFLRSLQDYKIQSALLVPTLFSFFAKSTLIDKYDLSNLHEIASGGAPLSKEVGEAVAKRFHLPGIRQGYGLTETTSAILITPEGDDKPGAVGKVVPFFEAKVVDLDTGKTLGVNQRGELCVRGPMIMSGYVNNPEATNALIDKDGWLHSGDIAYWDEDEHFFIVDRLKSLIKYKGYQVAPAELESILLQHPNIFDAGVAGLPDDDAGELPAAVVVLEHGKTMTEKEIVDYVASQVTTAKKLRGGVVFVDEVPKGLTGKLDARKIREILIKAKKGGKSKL
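Biochemical qHTS of compounds, final roughly 60 µM downward over six points, against 10 nM purified firefly luciferase using Km concentrations of substrates (10 uM D-luciferin, 10 uM ATP) in Tris acetate pH 7.5 buffer; luminescence output.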
NPC1 prom act = activates the NPC1 promoter; Huh7 NPC1 promoter luciferase reporter, 24 h; hit rate 2.4% among 320,000; Potency, µM (highest dose often 9.22 µM), without a hit: top-dose activation, usual class: activators; AID 485313; also: % of control where 0% means no effect; nearly all actives have a fitted effect of over 60% in size
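Compounds in DMSO were transferred onto Huh7 NPC1-luciferase reporter cells pre-incubated 2 h; after 24 h at 37 °C, Amplite reagent was dispensed and luminescence recorded 10 min later.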
ELG1 DNA repair = inhibitors of ELG1-dependent DNA repair in HEK293T cells; Potency, µM (series often up to 46.1 µM), for the others: top-dose activity change, negative = inhibition, usual class: inhibitors; HEK293T ELG1-luciferase reporter, luminescence, 16 h; DNA damage induced by 5-fluorouridine; hit rate 2.3% among 330,000; also: % is scaled to controls: 0 for no effect and ±100 for the full control effect; nearly all actives have a fitted effect of over 55% in size
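Reporter activity after DNA damage by 5-fluorouridine is monitored. Compound-treated cells incubate 16 hr at 37 °C, then ONE-Glo is added for 30 min before luminescence reading.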
Rab9 prom act = Rab9 promoter activation | Huh7 Rab9 promoter-luciferase reporter, luminescence, 24 h | Potency, µM (highest dose often 9.22 µM), inactives show top-dose activation, negative = inhibition, hits mostly activators | hit rate 2.8% among 320,000 | AID 485297; also: % of control where 0% means no effect; nearly all actives have a fitted effect of over 60% in size
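Huh7 cells stably carrying Rab9 promoter–luciferase reporter, plated 1500 cells/well, compound added after 2 h and incubated 24 h at 37 °C; luciferase luminescence then read after 10 min with detection reagent.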
ELG1 genotoxic = inducers of genotoxicity in HEK293T ELG1-luciferase cells | AID 504466 | HEK293T ELG1-luciferase reporter, luminescence, 16 h | hit rate 1.3% among 330,000 | Potency, µM (highest dose often 46 µM), for inactives: at the top dose activity change, positive = activation, usual class: activators; also: % of control where 0% means no effect; nearly all actives have a fitted effect of over 60% in size
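Reporter readout depends on ELG1 protein level, which increases with genetic stress. After 16 hr compound exposure at 37 °C, luciferase activity was quantified using ONE-Glo.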
* hit, by the source's call; ? = inconclusive; · = not tested or not shown; [ ] = remark or other dose. In the library only some 9.4% were active in any assay of this set; here they are far more common. Calls follow the shape of the dose curve; as a rule, active = well fitted curve in the direction sought with a large enough effect; inconclusive = small, poorly fitted or top-dose-only effect, or another doubt; inactive = no such curve, though single readings can be large; an effect the other way counts as inactive or inconclusive. Potency is read from the fitted curve at half-maximal effect.

SMILES	SMN2 splice enh	FLuc modulator	NPC1 prom act	ELG1 DNA repair	Rab9 prom act	ELG1 genotoxic
Clc1ccc(-c2nc(-c3ccccn3)no2)cc1Cl	2.51µM*	0.953µM*	0.316µM*	?	0.562µM*	?
Cc1ccc(Cl)cc1NC(=O)C(=O)NCC(c1cccnc1)N1CCc2ccccc21 (centres undefined)	·	-13.5%	·	·	·	·
CC1CN(C(=O)Nc2ccc3snnc3c2)c2ccccc21 (centres undefined)	?	19µM*	-1.4%	?	4.0%	?
COC(=O)c1sccc1NC(=O)c1ccc(C)o1	-13.7%	-6.8%	-8.8%	-10.9%	-4.3%	1.0%
COc1ccc(CCNC(=O)c2ccc3c(c2)CCN3S(=O)(=O)c2ccc(C)cc2)cc1OC	-29.1%	-2.4%	·	·	·	·
NC(=O)C1CCN(C(=O)c2cc(-c3ccccc3Cl)nc3ccccc23)CC1	·	·	·	-10.8%	·	3.1%
COc1ccc(-c2cnnn2-c2ccc(NC(=O)/C=C/c3ccc(OC)c(OC)c3)cc2)cc1	-10.6%	-1.0%	-2.1%	5.8µM*	-5.8%	-6.0%
Cc1ccc(NC(=O)[C@H](Cc2ccccc2)N2Cc3ccccc3C2=O)cc1	-3.0%	2.2%	·	·	·	·
CCN(CC)S(=O)(=O)c1cc(C(=O)N=c2sccn2C)ccc1OC	·	3.3%	-0.1%	-6.4%	3.0%	1.2%
COc1ccc(NC(=O)N2CCC3(CC2)CCN(C(=O)c2ccco2)CC3)cc1	-12.9%	·	·	·	·	·
Cc1ccc(OCC(=O)Nc2ccc(N3CCCC3)cc2)cc1C	2.1%	-4.8%	2.0%	?	8.0%	3.7%
O=C(/C=C/c1ccc2c(c1)OCO2)N1CCCCC1	·	12µM*	3.55µM*	?	1.58µM*	?
COc1cccc(NC(=O)Cn2nnc(-c3nc(-c4ccccc4)no3)c2N)c1	·	-8.7%	·	·	·	·
C/C(=N\NC(=O)c1ccncc1)c1cccs1	·	-18.4%	18.5%	?	6.5%	?
COc1ccc(OC)c(NC(=O)Cn2c(C)nc3ccccc3c2=O)c1	·	9.53µM*	3.16µM*	?	19.0%	?
CCOc1ccc(NC(=O)C2CC(=O)NC(=Nc3ccc(Cl)c(Cl)c3)S2)cc1 (centres undefined)	-0.3%	-6.9%	·	·	·	·
Cc1nn(C)cc1S(=O)(=O)N1CCCCC1C (centres undefined)	·	2.0%	5.1%	11.9%	0.4%	1.2%
COc1cccc(NC(=O)NCc2ccccc2F)c1	27.6%	16.9µM*	21.6%	?	?	?
COc1ccc(C[N+](C)(C)N)cc1OC	-7.8%[9.22 µM]	·	·	·	·	·
Cc1[nH]c2c(ccc3cccnc32)c1C	·	23.9µM*	11.1%	14.6µM*	18.1%	5.0%
O=C(COn1nnc2ccccc21)NCC1CCCCC1	20.2%	16.9µM*	18.3%	?	19.3%	12.6µM*
Cc1c(C(=O)N2CCN(C(=O)c3ccccc3)CC2)oc2ccc(F)cc12	·	4.8%	-6.3%	18.3µM*	1.9%	-0.9%
O=C(CSc1ncnc2sc3c(c12)CCCC3)c1ccco1	13.2%	12µM*	15.3%	?	?	-0.2%
CCN(CC)S(=O)(=O)c1ccc(C)c(NC(=O)Cn2cnc3cc([N+](=O)[O-])ccc3c2=O)c1	-4.1%	-19.5%	-9.1%	16.4µM*	-0.2%	-6.8%
Cc1cccc(NC(=O)c2ccc(C(=O)c3ccccc3)o2)c1	15.8µM*	8.49µM*	27.2%	?	?	?
SMILES	SMN2 splice enh	FLuc modulator	NPC1 prom act	ELG1 DNA repair	Rab9 prom act	ELG1 genotoxic
Nc1ccc2oc(-c3cc(Br)ccc3Cl)nc2c1	12.3%	?	-0.7%	?	3.1%	?
COc1ccccc1/C=C/C(=O)Nc1ccc2c(c1)CCC2	12.6µM*	4.26µM*	3.16µM*	?	1.78µM*	?
O=C(CS(=O)(=O)c1ccccc1)N1CCc2ccccc21	14.1µM*	15.1µM*	3.98µM*	?	2.51µM*	?
Cc1ccc(/C=C/C(=O)c2ccc([N+](=O)[O-])o2)cc1	·	?	-32.3%	?	-37.8%	-8.6%
CCOc1ccc(C(=O)Nc2cc(-c3cn4cccnc4n3)ccc2C)cc1OCC	·	-16.0%	·	·	·	·
Cc1[nH]n(-c2ccccc2)c(=O)c1N=Nc1ccccc1	14.1µM*	4.78µM*	?	?	?	?
